{"source": "PubChem BioAssay (NCATS)", "note": "A number with no mark means an inactive call. Inconclusive results are not listed. Entries that show only a call come without a potency. Active and inactive are the calls of the source. Unless noted, the call rests on the fitted dose curve; in most records, active means well fitted curve in the direction sought with a large enough effect; inconclusive means small, poorly fitted or top-dose-only effect, or another doubt; inactive means no such curve, though single readings can be large; an effect the other way counts as inactive or inconclusive.", "data": [{"molecular_target": "Glucocorticoid receptor (Homo sapiens) (UniProt P04150)", "sequence (P04150 whole entry, looked up, the tested form may be a part)": "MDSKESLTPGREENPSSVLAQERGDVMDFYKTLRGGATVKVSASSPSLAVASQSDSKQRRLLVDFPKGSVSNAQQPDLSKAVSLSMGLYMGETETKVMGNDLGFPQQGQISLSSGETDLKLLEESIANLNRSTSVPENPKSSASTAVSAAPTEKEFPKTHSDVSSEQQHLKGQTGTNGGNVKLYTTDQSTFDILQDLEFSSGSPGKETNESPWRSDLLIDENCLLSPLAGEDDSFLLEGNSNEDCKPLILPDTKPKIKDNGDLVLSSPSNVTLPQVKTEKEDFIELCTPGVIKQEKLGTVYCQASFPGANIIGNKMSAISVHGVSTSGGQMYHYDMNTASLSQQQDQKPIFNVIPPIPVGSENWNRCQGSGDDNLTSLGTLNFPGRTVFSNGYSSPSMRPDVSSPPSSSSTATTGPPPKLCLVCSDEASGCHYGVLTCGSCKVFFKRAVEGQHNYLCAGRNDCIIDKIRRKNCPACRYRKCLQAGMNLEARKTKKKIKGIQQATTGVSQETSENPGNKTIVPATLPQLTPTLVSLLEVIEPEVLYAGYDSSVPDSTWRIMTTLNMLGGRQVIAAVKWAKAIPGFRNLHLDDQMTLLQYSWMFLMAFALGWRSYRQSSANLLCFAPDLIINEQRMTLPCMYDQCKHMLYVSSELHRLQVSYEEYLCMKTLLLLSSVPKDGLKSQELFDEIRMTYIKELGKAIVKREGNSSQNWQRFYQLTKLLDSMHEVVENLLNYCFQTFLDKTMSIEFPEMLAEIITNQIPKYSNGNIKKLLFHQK", "experiment": "GR-EFC Redistribution (AID 451; calls by dose curve; further: potency means the concentration at half of the fitted maximal effect)", "settings": "CHO-K1 GR-EFC translocation, beta-gal luminescence, 2 h", "in_short": "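CHO-K1 cells stably expressing nuclear-localized β-gal enzyme acceptor and GR fused C-terminally to the enzyme donor fragment; ligand-driven nuclear translocation restores β-gal by complementation. Compounds titrated up to 46 uM final, 2 h at 37 °C; luminescence read.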", "units": {"Potency": "µM"}, "values": [{"smiles": "CCCCCCCCCC(=O)N[C@@H](CN1CCOCC1)[C@@H](O)c1ccccc1", "Potency": "> 46"}, {"smiles": "CN(C)CCCO[C@H]1[C@H]([C@H](O)CO)O[C@H]2OC(C)(C)O[C@@H]21", "Potency": "> 46"}, {"smiles": "CCCCCCCCCCCCCCCCCC(=O)NC[C@@H](COP(=O)([O-])OCC[N+](C)(C)C)OCC", "Potency": "> 46"}]}, {"molecular_target": "3',5'-cyclic-AMP phosphodiesterase 4B (Homo sapiens) (UniProt Q07343)", "sequence (Q07343 whole entry, looked up)": "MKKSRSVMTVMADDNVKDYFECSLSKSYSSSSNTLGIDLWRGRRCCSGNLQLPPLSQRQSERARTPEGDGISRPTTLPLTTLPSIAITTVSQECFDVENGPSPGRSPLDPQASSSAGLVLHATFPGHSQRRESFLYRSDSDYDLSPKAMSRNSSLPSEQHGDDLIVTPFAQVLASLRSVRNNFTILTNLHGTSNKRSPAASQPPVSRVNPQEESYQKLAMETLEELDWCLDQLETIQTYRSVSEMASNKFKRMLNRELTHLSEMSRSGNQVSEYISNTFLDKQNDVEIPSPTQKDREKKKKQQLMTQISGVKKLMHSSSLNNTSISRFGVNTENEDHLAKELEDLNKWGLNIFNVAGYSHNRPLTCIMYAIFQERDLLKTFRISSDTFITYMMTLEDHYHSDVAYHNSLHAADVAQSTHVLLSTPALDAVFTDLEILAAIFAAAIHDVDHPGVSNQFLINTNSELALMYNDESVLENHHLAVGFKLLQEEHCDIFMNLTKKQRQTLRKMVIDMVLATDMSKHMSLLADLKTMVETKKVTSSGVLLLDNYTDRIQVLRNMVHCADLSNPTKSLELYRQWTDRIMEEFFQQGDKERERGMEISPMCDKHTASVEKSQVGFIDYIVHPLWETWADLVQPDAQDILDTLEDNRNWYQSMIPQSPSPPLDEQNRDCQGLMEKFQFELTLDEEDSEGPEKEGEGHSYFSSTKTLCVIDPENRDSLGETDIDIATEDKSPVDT", "experiment": "qHTS Assay for Inhibitors of PDE-IV (AID 607; active means well fitted activation curve with a large enough effect in the main read-out, with a control signal flat, not every such curve was filed as active)", "settings": "HEK293 ACTOne CNG channel cells, membrane potential fluorescence; series mostly up to 22.9 µM", "in_short": "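HEK293 ACTOne cells with CNG channel (1000/well), endogenous PDE4; membrane potential dye, compounds up to 22.9 uM final. Fluorescence Ex 535/Em 590; RO 20-1724 (100 uM final) as reference.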", "values": [{"smiles": "CCCCCCCCCC(=O)N[C@@H](CN1CCOCC1)[C@@H](O)c1ccccc1", "Potency": "inactive"}, {"smiles": "CN(C)CCCO[C@H]1[C@H]([C@H](O)CO)O[C@H]2OC(C)(C)O[C@@H]21", "Potency": "inactive"}, {"smiles": "CCCCCCCCCCCCCCCCCC(=O)NC[C@@H](COP(=O)([O-])OCC[N+](C)(C)C)OCC", "Potency": "inactive"}]}, {"molecular_target": "Guanine nucleotide-binding protein G(i) subunit alpha-1 (Homo sapiens) (UniProt P63096)", "sequence (P63096 whole entry, looked up)": "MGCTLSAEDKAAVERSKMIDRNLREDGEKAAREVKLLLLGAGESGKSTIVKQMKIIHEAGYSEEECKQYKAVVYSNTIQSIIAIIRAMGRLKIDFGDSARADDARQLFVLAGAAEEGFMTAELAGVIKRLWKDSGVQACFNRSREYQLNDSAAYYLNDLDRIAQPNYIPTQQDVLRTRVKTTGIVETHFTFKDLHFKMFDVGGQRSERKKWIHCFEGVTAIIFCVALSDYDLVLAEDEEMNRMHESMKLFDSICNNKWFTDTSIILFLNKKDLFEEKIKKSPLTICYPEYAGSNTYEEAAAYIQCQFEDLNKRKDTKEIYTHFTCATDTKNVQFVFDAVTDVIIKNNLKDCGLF", "experiment": "qHTS Assay for Inhibitors of RGS12 GoLoco Motif Activity (Green Fluorophore) (AID 879);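 further: negative values mean loss of peptide binding seen as reduced polarization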", "settings": "Galphai1/FITC-RGS12 GoLoco peptide, fluorescence polarization; series mostly up to 57.1 µM", "in_short": "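Fluorescence polarization assay: 50 nM Gαi1 with 10 nM FITC-labeled RGS12 GoLoco peptide in 10 mM Tris pH 7.5, 150 mM NaCl, 0.1 mM GDP, 0.05% NP40, 10 min at room temperature with compound.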", "values": [{"smiles": "CCCCCCCCCC(=O)N[C@@H](CN1CCOCC1)[C@@H](O)c1ccccc1", "outcome": "inactive"}, {"smiles": "CN(C)CCCO[C@H]1[C@H]([C@H](O)CO)O[C@H]2OC(C)(C)O[C@@H]21", "outcome": "inactive"}, {"smiles": "CCCCCCCCCCCCCCCCCC(=O)NC[C@@H](COP(=O)([O-])OCC[N+](C)(C)C)OCC", "outcome": "inactive"}]}, {"tested_on": "not listed separately", "experiment": "qHTS Assay for Identification of Small Molecule Agonists for Hypoxia Response Element Signaling Pathway (AID 914; active means well fitted activation curve with a large enough effect in the signal ratio, with a control signal flat, not every such curve was filed as active; the % refers to the signal ratio; further: potency means the concentration at half of the fitted maximal effect)", "settings": "ME-180 HRE-bla reporter, beta-lactamase ratio, CoCl2, 17 h; activation: active compounds read high", "in_short": "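A beta-lactamase reporter under hypoxia response element control in ME-180 cells served as the system. Compound titrations plus EC50 CoCl2 ran 17 h at 37 degrees Celsius; AC50 values were fitted from %Activity.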", "units": {"activation": "%"}, "values": [{"smiles": "CCOC(=O)C(O)(C1C(=O)CC(C)(C)CC1=O)C(F)(F)F", "note": "(configuration not stated)", "Potency": "10 µM (active)"}, {"smiles": "CC1(C)Cc2c(C#N)c(NCC3CCCO3)nc(-c3ccco3)c2CO1", "note": "(configuration not stated)", "activation": 25.9}, {"smiles": "COc1ccc(-c2nn3c(COc4ccccc4)nnc3s2)cc1OC", "activation": -19.3}, {"smiles": "COc1ccc(CCCNC(=O)CC#N)cc1OC", "activation": 5.59}]}, {"molecular_target": "Muscarinic acetylcholine receptor M1 (Rattus norvegicus) (UniProt P08482)", "sequence (P08482 whole entry, looked up)": "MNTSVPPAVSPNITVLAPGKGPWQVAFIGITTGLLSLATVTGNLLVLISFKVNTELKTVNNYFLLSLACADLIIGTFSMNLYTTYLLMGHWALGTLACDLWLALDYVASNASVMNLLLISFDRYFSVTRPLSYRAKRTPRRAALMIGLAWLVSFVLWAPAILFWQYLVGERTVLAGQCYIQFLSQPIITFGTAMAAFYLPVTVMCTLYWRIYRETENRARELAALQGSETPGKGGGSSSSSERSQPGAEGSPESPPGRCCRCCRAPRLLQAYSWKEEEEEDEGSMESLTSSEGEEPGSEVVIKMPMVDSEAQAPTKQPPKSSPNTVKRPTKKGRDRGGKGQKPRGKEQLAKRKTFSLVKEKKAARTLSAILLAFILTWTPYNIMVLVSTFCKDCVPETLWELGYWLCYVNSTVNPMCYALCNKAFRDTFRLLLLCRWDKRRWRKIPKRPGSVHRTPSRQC", "experiment": "qHTS Assay for Antagonists of Acetylcholine Muscarinic M1 Receptor: Kinetic Measurement of Intracellular Calcium Response (AID 943); further: nearly all actives have a fitted effect of over 75% in size; further: potency means the concentration at half of the fitted maximal effect", "settings": "M1-expressing cells, kinetic intracellular calcium fluorescence; series mostly up to 35.3 µM", "in_short": "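CHO cells expressing rat M1 receptor, Fluo-4 loaded, preincubated 10 min with compound, then stimulated with EC80 carbachol (100 nM final). Kinetic calcium fluorescence over 4 min; response taken as peak over basal signal.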", "values": [{"smiles": "CCCCCCCCCC(=O)N[C@@H](CN1CCOCC1)[C@@H](O)c1ccccc1", "Potency": "inactive"}, {"smiles": "CN(C)CCCO[C@H]1[C@H]([C@H](O)CO)O[C@H]2OC(C)(C)O[C@@H]21", "Potency": "inactive"}, {"smiles": "CCCCCCCCCCCCCCCCCC(=O)NC[C@@H](COP(=O)([O-])OCC[N+](C)(C)C)OCC", "Potency": "7.08 µM (active)"}]}, {"molecular_target": "Pyruvate kinase (Leishmania mexicana) (UniProt Q27686)", "sequence (Q27686 2-499 E452W)": "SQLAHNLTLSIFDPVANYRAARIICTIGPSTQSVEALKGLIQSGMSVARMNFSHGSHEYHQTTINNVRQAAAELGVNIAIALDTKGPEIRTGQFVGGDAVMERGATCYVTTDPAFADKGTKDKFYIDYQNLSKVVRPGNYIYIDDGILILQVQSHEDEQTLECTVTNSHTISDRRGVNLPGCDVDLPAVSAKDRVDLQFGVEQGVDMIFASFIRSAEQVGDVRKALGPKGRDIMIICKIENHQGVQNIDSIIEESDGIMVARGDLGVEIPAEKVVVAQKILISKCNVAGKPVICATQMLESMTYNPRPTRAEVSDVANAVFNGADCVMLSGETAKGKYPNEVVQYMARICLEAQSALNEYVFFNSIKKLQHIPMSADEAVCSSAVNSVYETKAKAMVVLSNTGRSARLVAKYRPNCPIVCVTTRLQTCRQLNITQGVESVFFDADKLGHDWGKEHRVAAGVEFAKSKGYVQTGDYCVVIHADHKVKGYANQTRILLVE", "experiment": "qHTS Validation Assay for Inhibitors of Leishmania Mexicana Pyruvate Kinase (AID 945)", "settings": "purified L. mexicana pyruvate kinase, enzyme activity, E451W mutant enzyme; series mostly up to 57.5 µM", "in_short": "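Compounds are tested as eight-point concentration series. Reactions contain 0.2 nM LmPYK E451W, 0.5 mM PEP, 0.1 mM ADP, 7 mM MgCl2 and 50 mM KCl at pH 7.2, run 1 h at room temperature, then read by PKLight luminescence.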", "values": [{"smiles": "CCCCCCCCCC(=O)N[C@@H](CN1CCOCC1)[C@@H](O)c1ccccc1", "Potency": "inactive"}, {"smiles": "CN(C)CCCO[C@H]1[C@H]([C@H](O)CO)O[C@H]2OC(C)(C)O[C@@H]21", "Potency": "inactive"}, {"smiles": "CCCCCCCCCCCCCCCCCC(=O)NC[C@@H](COP(=O)([O-])OCC[N+](C)(C)C)OCC", "Potency": "inactive"}]}, {"molecular_target": "Pyruvate kinase PKM (Homo sapiens) (UniProt P14618)", "sequence (P14618 whole entry, looked up)": "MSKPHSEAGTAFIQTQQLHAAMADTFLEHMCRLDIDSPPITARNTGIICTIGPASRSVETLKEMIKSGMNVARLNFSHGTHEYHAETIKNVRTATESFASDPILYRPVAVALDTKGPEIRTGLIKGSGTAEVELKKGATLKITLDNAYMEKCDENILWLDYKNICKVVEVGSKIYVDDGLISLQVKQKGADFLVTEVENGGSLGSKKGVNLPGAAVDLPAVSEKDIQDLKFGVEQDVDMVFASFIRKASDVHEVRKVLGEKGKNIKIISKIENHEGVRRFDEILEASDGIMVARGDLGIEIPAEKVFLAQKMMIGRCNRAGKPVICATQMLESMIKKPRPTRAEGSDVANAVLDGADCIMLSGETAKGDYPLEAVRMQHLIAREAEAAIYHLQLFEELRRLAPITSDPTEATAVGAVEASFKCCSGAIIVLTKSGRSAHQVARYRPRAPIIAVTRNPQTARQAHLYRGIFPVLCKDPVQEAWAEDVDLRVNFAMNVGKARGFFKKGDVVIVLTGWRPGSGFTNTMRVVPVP", "experiment": "qHTS Assay for Activators of Human Muscle Pyruvate Kinase (AID 954; active means well fitted curve in the direction sought with a large enough effect, not every such curve was filed as active)", "settings": "purified human muscle pyruvate kinase, luciferase-coupled luminescence, 1 h; series mostly up to 57.5 µM", "in_short": "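Purified human PKM2 (0.1 nM) with 0.5 mM PEP (Km) and 0.1 mM ADP in 50 mM imidazole pH 7.2, KCl, MgCl2, 1 h at room temperature; ATP formed read by coupled luciferase luminescence. Normalized to no-enzyme/110 uM thiadiazolimine inhibition; 0.3 nM enzyme column for activation.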", "values": [{"smiles": "CCCCCCCCCC(=O)N[C@@H](CN1CCOCC1)[C@@H](O)c1ccccc1", "outcome": "inactive"}, {"smiles": "CN(C)CCCO[C@H]1[C@H]([C@H](O)CO)O[C@H]2OC(C)(C)O[C@@H]21", "outcome": "inactive"}, {"smiles": "CCCCCCCCCCCCCCCCCC(=O)NC[C@@H](COP(=O)([O-])OCC[N+](C)(C)C)OCC", "outcome": "inactive"}]}]}
